Experiment [1] in a line: AP1 Signaling Pathway (AID 357; active = well fitted curve in either direction with a large enough effect, not every such curve was filed as active; note: % is set by controls: 0 for no effect and ±100 for the full control effect). The following applies: ME-180 AP-1-bla reporter, EGF-induced, beta-lactamase ratio, 5 h; at 7.69 µM (top of the series) unless noted. In short, it runs like this: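 AP-1-bla ME-180 cells, Opti-MEM + 0.5% dialyzed FBS, plated overnight 37 °C. Cpd titration + EC50 EGF, 5 h 37 °C. CCF4 2.5 h RT; ex 405, em 460/530 ratio → %activity, AC50.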

The target in experiment [2] is Cytochrome P450 1A2 (Homo sapiens) (UniProt P05177). Nature of the experiment: p450-cyp1a2 (AID 410; calls by dose curve; note: potency is the fitted concentration of half-maximal effect;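 for activity change, negative = inhibition: -100% = full effect of reference inhibitor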). In short, it runs like this: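 Read-out is luminescence from luciferin produced by CYP1A2 demethylation of Luciferin-ME (100uM, at Km). Detection reagent stopped the 60 min NADPH-dependent reaction; signals were normalized to 57 uM furafylline.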
Experiment [3] is described as follows: NFAT Signaling Pathway (AID 444; active = well fitted curve in either direction with a large enough effect, not every such curve was filed as active;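 note: carbachol stimulus at about its EC50 of 1 µM final; % is set by controls: 0 for no effect and ±100 for the full control effect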). The following applies: Jurkat NFAT-bla M1, carbachol, beta-lactamase ratio, 5 h; at 7.69 µM (top of the series) unless noted. The method, boiled down:
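Read-out: CCF4 FRET ratio (460 nm/530 nm) after 1 h RT dye loading, used for %activity and AC50 from titration series. Cells: Jurkat NFAT-β-lactamase/M1 line, treated with compound plus 1 uM carbachol for 5 h, 37 °C.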

The nature of experiment [4]: Stat Signaling Pathway (AID 446; active = well fitted curve in either direction with a large enough effect, not every such curve was filed as active;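 note: ME-180 cervical cancer cells given 40 pM IL-6 alongside compound; SIE-controlled beta-lactamase reporter measured as 460/530 nm FRET emission ratio; % is set by controls: 0 for no effect and ±100 for the full control effect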). Conditions: ME-180 (cervical carcinoma) SIE beta-lactamase reporter, IL-6 stimulated, 5 h; at 7.69 µM (top of the series) unless noted. In short, it runs like this:
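Overnight-plated ME-180 cells bearing a STAT Inducible Element beta-lactamase reporter; 5 h co-exposure to compound and 40 pM IL-6; values normalized to 300 pM IL-6 and 125 nM JAK inhibitor controls.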

Experiment [5] deals with Glucocorticoid receptor (Homo sapiens) (UniProt P04150). In words: GR-GFP Redistribution (AID 450;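 active = compounds whose dose series gives a full or clear partial fitted curve of increased nuclear translocation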; note: potency is the fitted concentration of half-maximal effect). The following applies: U2OS GR-GFP nuclear translocation, laser cytometry, 2 h.
The target is the same in experiment [6]. In words: GR-EFC Redistribution (AID 451; calls by dose curve; note: potency is the fitted concentration of half-maximal effect). Conditions: CHO-K1 GR-EFC translocation, beta-gal luminescence, 2 h. The method, boiled down:
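Translocation of GR-ED fusion to nuclear EA restores b-gal, read by luminescence after 1 h room-temperature detection. Engineered CHO-K1 biosensor cells, 1,000/well, exposed 2 h at 37 C to titrations up to 46 uM final.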

The target of experiment [7] is Mitogen-activated protein kinase 10 (Mus musculus) (UniProt Q61831). In words: JNK3 AlphaScreen Assay (AID 530; active = well fitted curve in either direction with a large enough effect, not every such curve was filed as active;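 note: kinase came from lysate of stimulated human HepG2 cells; signal reports phosphorylation of biotinylated GST-cJun 1-79 at Ser73 with 10 µM ATP; % is set by controls: 0 for no effect and ±100 for the full control effect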). In short, it runs like this:
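Kinase buffer: 20 mM Tris-HCl pH 7.6, 10 mM MgCl2, 1 mM DTT, 0.1 mM Na3VO4, 0.01% Tween-20; ATP 10 uM. Substrate biotin-GST-cJun(1-79), enzyme from activated HepG2 lysates. Detection by Ser73 phospho-antibody AlphaScreen.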
For orientation: Bead proximity is the source of the signal in Alpha formats.

For experiment [8], the target named is 3',5'-cyclic-AMP phosphodiesterase 4B (Homo sapiens) (UniProt Q07343). Nature of the experiment: qHTS Assay for Inhibitors of PDE-IV (AID 607; active = well fitted activation curve with a large enough effect in the main read-out, with a control signal flat, not every such curve was filed as active; note: % of control where 0% means no effect). The method, boiled down:
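Live HEK293 cells with a modified cyclic nucleotide-gated (CNG) channel report intracellular cAMP via membrane-potential dye fluorescence (ex 535/em 590 nm). Endogenous PDE-IV was targeted. Compounds were tested at up to 22.9 uM final; RO 20-1724 100 uM served as control.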

For experiment [9], the target named is Guanine nucleotide-binding protein G(i) subunit alpha-1 (Homo sapiens) (UniProt P63096). In words: qHTS Assay for Inhibitors of RGS12 GoLoco Motif Activity (Green Fluorophore) (AID 879).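 Note: 0% = labeled peptide with Gαi1 and full inhibition = labeled peptide alone without protein; negative values mean loss of peptide binding seen as reduced polarization.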 The method, boiled down: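 A drop in FITC polarization marked displacement of the FITC-tagged RGS12 GoLoco peptide (10 nM) from Gαi1 (50 nM). Compounds were incubated 10 min at room temperature in Tris pH 7.5 buffer containing 150 mM NaCl, 0.1 mM GDP and 0.05% NP40; unlabeled peptide titration served as control.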

The nature of experiment [10]: qHTS Assay for Identification of Small Molecule Agonists for Thrombopoietin (TPO) Signaling Pathway (AID 917). Note: % is set by controls: 0 for no effect and ±100 for the full control effect. The method, boiled down:
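Stimulation at the TPO EC50 (26 pM final) was used to detect activators. Ba/F3 mouse cells bearing human TPO receptor and a luciferase reporter under the Glycoprotein IIb promoter were exposed to compounds for 24 hrs at 37 C.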
In general terms: qHTS replaces the single test concentration by a dilution series.

For experiment [11], the target named is Muscarinic acetylcholine receptor M1 (Rattus norvegicus) (UniProt P08482). Nature of the experiment: qHTS Assay for Antagonists of Acetylcholine Muscarinic M1 Receptor: Measurement of IP-One Response (AID 944). Note: nearly all actives have a fitted effect of over 75% in size. In short, it runs like this:
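Antagonism was measured as loss of carbachol-driven (EC80) IP1 accumulation in CHO cells carrying rat M1, using a homogeneous IP-One TR-FRET kit read at 620 and 665 nm.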

The target in experiment [12] is Pyruvate kinase (Leishmania mexicana) (UniProt Q27686). In words: qHTS Validation Assay for Inhibitors of Leishmania Mexicana Pyruvate Kinase (AID 945).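 Note: 0% = DMSO only neutral control wells.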 In short, it runs like this:
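Compounds are tested as eight-point concentration series. Reactions contain 0.2 nM LmPYK E451W, 0.5 mM PEP, 0.1 mM ADP, 7 mM MgCl2 and 50 mM KCl at pH 7.2, run 1 h at room temperature, then read by PKLight luminescence.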

For experiment [13], the target named is Pyruvate kinase PKM (Homo sapiens) (UniProt P14618). Nature of the experiment: qHTS Assay for Activators of Human Muscle Pyruvate Kinase (AID 954; active = well fitted curve in the direction sought with a large enough effect, not every such curve was filed as active;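 note: 0% = uninhibited enzyme and -100% = no enzyme or full thiadiazolimine inhibition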). The method, boiled down:
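Screening used highly purified human pyruvate kinase M2 under submaximal activity, with PEP at its Km and ADP below Km. After an hour at room temperature, ATP was read by luciferase luminescence.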

Experiment [14] concerns the target Alpha-galactosidase A (Homo sapiens) (UniProt P06280). In words: Counterscreen for Glucocerebrosidase Inhibitors: qHTS Assay for Human alpha-Galactosidase at pH 4.5 (AID 992). Note: 0% is about no effect. In short, it runs like this: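 Each compound is preincubated briefly with 2 nM enzyme before substrate addition (80 uM); plates then sit 20 min at ambient temperature, are quenched with 1M NaOH/1M glycine, and read fluorometrically.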
(In general: A counterscreen serves to expose hits that act by an unwanted route or on another target.)

The target in experiment [15] is alpha-glucosidase (Oryza sativa, rice) (UniProt Q653V4). In words: Counterscreen for Glucocerebrosidase Inhibitors: qHTS Assay for Rice alpha-Glucosidase at pH 5.0 (AID 997).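 Note: 0% = full activity with enzyme and -100% = basal without enzyme.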 The method, boiled down:
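Endpoint fluorogenic assay at pH 5.0: compounds (0.7 nM to 77 uM) titrated against 4 nM rice enzyme and 400 uM 4-MU-alpha-glucoside for 20 min at room temperature; NaOH/glycine stop, read ex 365/em 440 nm, Hill-fitted AC50.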

In experiment [16] the target is Cytochrome P450 2C19 (Homo sapiens) (UniProt P33261). In words: qHTS Assay for Inhibitors and Substrates of Cytochrome P450 2C19 (AID 899). Note: % is set by controls: 0 for no effect and ±100 for the full control effect; nearly all actives have a fitted effect of over 60% in size. The method, boiled down: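 5nM enzyme + 10uM Luciferin-H EGE (=KM), 50mM KPO4; cpd pin-transferred, 10 min 37C; NADPH regen, 60 min 37C; stopped w/ luciferin detection reagent, 20 min; luminescence. Normalized to 57uM ketoconazole (AC100).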

Experiment [17] addresses Cytochrome P450 3A4 (Homo sapiens) (UniProt P08684). In words: qHTS Assay for Activators of Cytochrome P450 3A4 (AID 885). Note: nearly all actives have a fitted effect of over 65% in size. In short, it runs like this:
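Using 20nM recombinant human CYP3A4 in potassium phosphate (200mM), substrate Luciferin-PPXE at 25uM, luminescent luciferin detection followed a 60-min RT NADPH reaction; data scaled to 57 uM ketoconazole.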

Each structure is given as a SMILES string. Unmarked numbers belong to inactive results. Records with an inconclusive call do not appear. Calls of active or inactive are those of the source. Unless noted, calls come from the whole dose curve; as a rule, active = well fitted curve in the direction sought with a large enough effect; inconclusive = small, poorly fitted or top-dose-only effect, or another doubt; inactive = no such curve, though single readings can be large; an effect the other way counts as inactive or inconclusive.

Pyruvate kinase PKM (Homo sapiens), sequence (P14618 whole entry, looked up): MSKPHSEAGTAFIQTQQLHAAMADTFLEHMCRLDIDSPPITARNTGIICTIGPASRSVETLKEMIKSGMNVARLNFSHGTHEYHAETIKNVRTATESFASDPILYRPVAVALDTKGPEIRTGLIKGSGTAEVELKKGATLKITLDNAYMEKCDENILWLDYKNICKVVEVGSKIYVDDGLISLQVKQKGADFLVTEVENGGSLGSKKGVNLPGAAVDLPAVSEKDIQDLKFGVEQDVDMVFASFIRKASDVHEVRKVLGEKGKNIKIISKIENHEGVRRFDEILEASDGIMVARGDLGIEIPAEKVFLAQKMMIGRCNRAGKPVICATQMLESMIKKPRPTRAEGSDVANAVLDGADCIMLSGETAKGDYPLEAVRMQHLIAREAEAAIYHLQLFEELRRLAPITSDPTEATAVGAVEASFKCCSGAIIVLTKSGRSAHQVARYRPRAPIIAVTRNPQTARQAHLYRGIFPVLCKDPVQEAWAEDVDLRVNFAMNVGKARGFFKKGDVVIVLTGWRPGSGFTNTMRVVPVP
Guanine nucleotide-binding protein G(i) subunit alpha-1 (Homo sapiens), sequence (P63096 whole entry, looked up): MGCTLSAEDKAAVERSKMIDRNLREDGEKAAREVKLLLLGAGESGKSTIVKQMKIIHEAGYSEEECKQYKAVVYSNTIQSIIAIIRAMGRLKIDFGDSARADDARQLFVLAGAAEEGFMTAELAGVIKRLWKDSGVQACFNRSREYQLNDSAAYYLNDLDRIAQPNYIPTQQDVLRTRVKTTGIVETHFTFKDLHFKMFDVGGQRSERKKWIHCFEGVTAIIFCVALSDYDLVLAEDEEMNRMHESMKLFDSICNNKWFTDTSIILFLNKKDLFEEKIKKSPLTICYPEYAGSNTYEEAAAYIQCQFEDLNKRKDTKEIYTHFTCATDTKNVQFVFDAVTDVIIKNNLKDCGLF
Alpha-galactosidase A (Homo sapiens), sequence (P06280 whole entry, looked up): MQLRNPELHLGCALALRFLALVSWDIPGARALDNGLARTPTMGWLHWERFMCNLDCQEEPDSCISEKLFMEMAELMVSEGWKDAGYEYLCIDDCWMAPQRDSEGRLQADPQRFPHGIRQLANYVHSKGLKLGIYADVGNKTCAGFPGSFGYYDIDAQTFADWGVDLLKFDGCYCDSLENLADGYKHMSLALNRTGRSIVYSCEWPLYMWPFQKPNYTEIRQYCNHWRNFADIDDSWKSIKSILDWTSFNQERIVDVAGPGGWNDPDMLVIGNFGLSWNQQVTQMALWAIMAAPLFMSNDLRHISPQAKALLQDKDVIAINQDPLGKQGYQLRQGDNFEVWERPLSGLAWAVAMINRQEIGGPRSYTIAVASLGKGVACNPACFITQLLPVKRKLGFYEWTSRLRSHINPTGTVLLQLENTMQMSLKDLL
3',5'-cyclic-AMP phosphodiesterase 4B (Homo sapiens), sequence (Q07343 whole entry, looked up): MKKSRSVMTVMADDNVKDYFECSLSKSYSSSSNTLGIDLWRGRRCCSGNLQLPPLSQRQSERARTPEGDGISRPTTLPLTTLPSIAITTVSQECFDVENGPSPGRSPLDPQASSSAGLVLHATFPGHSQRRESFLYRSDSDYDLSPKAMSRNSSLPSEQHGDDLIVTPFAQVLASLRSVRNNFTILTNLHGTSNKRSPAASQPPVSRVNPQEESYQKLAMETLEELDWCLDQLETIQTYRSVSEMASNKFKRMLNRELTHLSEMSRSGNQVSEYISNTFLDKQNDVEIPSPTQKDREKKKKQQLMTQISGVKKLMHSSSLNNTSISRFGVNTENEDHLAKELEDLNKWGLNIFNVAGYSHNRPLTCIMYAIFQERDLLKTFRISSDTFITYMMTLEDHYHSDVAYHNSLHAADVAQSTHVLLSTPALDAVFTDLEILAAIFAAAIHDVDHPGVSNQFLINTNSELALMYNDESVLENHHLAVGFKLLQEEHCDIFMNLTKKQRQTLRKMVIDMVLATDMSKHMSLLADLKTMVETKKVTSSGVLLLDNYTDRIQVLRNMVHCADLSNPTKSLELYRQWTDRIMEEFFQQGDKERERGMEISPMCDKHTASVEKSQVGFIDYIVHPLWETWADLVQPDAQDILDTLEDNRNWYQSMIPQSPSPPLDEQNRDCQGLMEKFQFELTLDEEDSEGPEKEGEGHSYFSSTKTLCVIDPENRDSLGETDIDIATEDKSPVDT
Muscarinic acetylcholine receptor M1 (Rattus norvegicus), sequence (P08482 whole entry, looked up): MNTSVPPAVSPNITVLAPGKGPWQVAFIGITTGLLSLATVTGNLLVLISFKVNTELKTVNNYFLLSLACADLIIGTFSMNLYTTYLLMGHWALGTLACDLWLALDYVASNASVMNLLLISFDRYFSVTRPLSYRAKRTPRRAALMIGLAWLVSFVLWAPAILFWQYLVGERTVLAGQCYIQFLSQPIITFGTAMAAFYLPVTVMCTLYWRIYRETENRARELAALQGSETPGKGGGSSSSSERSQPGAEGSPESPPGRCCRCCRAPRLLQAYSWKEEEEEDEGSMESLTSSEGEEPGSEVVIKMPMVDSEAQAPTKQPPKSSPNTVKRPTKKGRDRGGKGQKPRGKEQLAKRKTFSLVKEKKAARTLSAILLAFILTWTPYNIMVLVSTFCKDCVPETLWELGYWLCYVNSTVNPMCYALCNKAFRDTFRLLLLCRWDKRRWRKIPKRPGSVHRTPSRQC
Glucocorticoid receptor (Homo sapiens), sequence (P04150 whole entry, looked up): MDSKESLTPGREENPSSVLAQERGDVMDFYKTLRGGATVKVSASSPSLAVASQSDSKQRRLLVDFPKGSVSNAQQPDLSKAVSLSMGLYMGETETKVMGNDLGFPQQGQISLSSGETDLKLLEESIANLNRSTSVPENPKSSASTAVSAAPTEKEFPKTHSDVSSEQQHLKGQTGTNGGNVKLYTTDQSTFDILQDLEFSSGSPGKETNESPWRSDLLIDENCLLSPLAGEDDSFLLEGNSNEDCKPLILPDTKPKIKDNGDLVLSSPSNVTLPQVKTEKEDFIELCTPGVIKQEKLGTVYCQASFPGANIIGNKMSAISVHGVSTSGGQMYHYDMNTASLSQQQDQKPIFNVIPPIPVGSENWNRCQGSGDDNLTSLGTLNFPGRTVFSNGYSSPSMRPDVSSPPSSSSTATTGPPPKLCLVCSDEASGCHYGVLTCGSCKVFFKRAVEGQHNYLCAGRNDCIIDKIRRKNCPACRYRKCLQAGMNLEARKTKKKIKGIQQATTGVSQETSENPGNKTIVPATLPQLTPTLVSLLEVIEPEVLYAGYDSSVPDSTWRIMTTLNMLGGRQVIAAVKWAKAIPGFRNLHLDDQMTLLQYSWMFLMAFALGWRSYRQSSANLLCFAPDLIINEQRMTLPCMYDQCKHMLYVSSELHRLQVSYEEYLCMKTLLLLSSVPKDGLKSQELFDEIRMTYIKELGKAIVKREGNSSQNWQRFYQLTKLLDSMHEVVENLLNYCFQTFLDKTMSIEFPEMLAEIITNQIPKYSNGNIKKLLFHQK
Cytochrome P450 1A2 (Homo sapiens), sequence (P05177 whole entry, looked up): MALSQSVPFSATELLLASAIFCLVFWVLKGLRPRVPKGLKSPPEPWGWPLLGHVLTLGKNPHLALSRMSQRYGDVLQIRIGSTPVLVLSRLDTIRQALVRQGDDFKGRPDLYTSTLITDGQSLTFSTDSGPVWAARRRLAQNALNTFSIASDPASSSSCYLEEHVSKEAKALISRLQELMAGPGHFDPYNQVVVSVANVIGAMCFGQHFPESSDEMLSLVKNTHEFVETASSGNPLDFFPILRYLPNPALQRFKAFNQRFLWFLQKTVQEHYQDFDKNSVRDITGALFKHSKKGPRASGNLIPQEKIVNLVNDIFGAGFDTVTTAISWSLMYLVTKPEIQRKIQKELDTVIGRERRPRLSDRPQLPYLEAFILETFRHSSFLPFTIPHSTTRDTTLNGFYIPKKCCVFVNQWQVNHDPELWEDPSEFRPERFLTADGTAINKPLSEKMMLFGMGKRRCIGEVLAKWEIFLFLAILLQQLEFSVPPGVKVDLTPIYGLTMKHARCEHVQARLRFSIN
Pyruvate kinase (Leishmania mexicana), sequence (Q27686 2-499 E452W): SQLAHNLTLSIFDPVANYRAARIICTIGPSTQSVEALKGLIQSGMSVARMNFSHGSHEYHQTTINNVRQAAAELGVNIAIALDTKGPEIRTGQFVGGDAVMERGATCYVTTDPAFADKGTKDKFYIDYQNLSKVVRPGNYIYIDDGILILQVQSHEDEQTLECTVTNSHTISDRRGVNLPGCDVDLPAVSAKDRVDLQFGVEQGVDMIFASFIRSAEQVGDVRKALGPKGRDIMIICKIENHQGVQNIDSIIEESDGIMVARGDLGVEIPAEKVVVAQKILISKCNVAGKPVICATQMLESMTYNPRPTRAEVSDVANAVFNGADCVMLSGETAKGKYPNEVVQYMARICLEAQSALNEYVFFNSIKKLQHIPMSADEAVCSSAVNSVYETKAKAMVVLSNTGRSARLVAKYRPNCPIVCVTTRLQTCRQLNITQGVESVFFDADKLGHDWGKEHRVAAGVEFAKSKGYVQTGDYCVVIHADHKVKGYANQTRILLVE
Cytochrome P450 2C19 (Homo sapiens), sequence (P33261 whole entry, looked up): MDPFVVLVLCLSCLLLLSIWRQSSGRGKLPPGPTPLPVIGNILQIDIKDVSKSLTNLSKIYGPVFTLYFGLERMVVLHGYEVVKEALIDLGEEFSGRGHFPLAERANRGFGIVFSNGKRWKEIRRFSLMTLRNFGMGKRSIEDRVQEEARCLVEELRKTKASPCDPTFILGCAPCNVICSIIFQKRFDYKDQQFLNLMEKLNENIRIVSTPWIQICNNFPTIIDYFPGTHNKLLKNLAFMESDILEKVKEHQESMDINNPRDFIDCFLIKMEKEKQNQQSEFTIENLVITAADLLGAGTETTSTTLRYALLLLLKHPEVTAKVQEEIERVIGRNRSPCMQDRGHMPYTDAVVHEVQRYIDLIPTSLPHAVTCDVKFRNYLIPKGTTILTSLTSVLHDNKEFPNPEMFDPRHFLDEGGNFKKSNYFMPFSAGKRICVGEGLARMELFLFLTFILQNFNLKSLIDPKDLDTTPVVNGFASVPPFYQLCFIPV

As to `NC(=O)C1=CN([C@@H]2O[C@@H](COP(=O)(O)OP(=O)(O)OC[C@@H]3O[C@H](n4cnc5c(N)ncnc54)[C@@H](OP(=O)(O)O)[C@@H]3O)[C@H](O)[C@@H]2O)C=CC1`, the figures for the activity change, negative = inhibition in experiment [1] and in [3] were 7.61% [at 38 µM] and 0.746% [at 38 µM], respectively. The Potency entry in experiment [2], in experiment [7], in experiment [8], in [11] and in experiment [15] was “inactive” throughout. In experiment [4], the activity, negative = inhibition was -8.82% [at 38 µM]. Also, the Potency in experiment [5] and in [6] was greater than 46 µM each time. For the same compound, the outcome in experiment [9], in experiment [10], in [12], in experiment [13] and in [14] was inactive.
With `Nc1nc2c(nc(Br)n2[C@@H]2O[C@H]3COP(=O)(O)O[C@@H]3[C@H]2O)c(=O)[nH]1`, the activity change, negative = inhibition in experiment [1] is 8.86% [at 38 µM]; in experiment [3], -0.742% [at 38 µM]. Further, the Potency result in experiment [2], in [7], in experiment [8], in experiment [11] and in experiment [15] was “inactive” each time. The activity, negative = inhibition in [4] was -10.7% [at 38 µM]. Further, the Potency in experiment [5] is 12.1 µM (active); in experiment [6] it was greater than 46 µM. The call in experiment [9], in [10], in experiment [12], in experiment [13] and in experiment [14] was inactive.
Take `CCCCCCCCCC[Si](C)(C)CCC(=O)N[C@@H](Cc1ccc(C)cc1)c1ccccc1`: the activity change, negative = inhibition in experiment [1] is 20.2% [at 38 µM]; in [3], -7.96% [at 38 µM]. Further, the Potency in experiment [2] is 31.6 µM (active); in [5], greater than 46 µM; in [6], greater than 46 µM. Besides, the activity, negative = inhibition in [4] was -5.69% [at 38 µM]. Further, the Potency entry in [7], in [8], in experiment [16], in experiment [11] and in experiment [15] was “inactive” throughout. For the same compound, the call in experiment [9], in experiment [12], in experiment [13] and in experiment [14] was inactive.
Turning to `C[C@H](O)[C@H](O)[C@@H]1CNc2nc(N)[nH]c(=O)c2N1`, the activity change, negative = inhibition is 7.68% [at 38 µM] in experiment [1] and 7.39% [at 38 µM] in experiment [3]. Further, the Potency entry in experiment [2], in experiment [7], in [8], in [11] and in experiment [15] was “inactive” throughout. Besides, in experiment [4], the activity, negative = inhibition was 18.8% [at 38 µM]. Further, the Potency in experiment [5] and in [6] was greater than 46 µM in each case. Moreover, the result in [9], in [10], in experiment [12], in experiment [13] and in experiment [14] was inactive.
Consider `Oc1ccc([C@@H]2CNCc3sccc32)cc1O`, for which the activity change, negative = inhibition in experiment [1] was -15.6% [at 38 µM]; in experiment [3] it was 8.54% [at 38 µM]. The Potency result in experiment [2], in experiment [7], in experiment [8], in experiment [17], in [11] and in experiment [15] was “inactive” in each case. The activity, negative = inhibition in experiment [4] was 5.59% [at 38 µM]. The Potency in experiment [5] and in [6] was greater than 46 µM throughout. The compound was classed as inactive in experiment [9], in [12], in experiment [13] and in [14].
